# Only some compounds are listed: those with a hit (about 1.5% of all), similar ones and a draw of the others.
# RTF Ca sens inh: cardiac RTF calcium desensitization | P19429+P45379 | IANBD-labeled cardiac RTF, Ca2+ fluorescence | inhibition, % at 7.15 µM | actives 0.12% (n = 340,000) | AID 493244;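 active = inhibition above the mean inhibition of all tested compounds plus 3 SD, cut at about 17% in these data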;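 also: assay run at fixed EC70 calcium of 1.6 mM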
# cardiac RTF act: cardiac RTF calcium sensitization. IANBD-labeled TnC RTF fluorescence at EC20 calcium; 0% EC20 calcium, 100% full calcium. actives 0.24% (n = 340,000). P19429+P45379. AID 493008. activation, % at 7.2 µM;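 active = activation above the mean over all tested compounds plus 3 SD, cut at about 30% in these data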;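 also: rise in fluorescence read as greater calcium sensitivity of cardiac thin filaments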
# IDE inh: inhibits human insulin-degrading enzyme in HEK cells; FAbetaB cleavage, fluorescence polarization; actives 0.41% (n = 320,000); AID 434962; inhibition, % at 5.59 µM;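 active = percent inhibition above the average of all tested compounds plus 3 SD, set per screening campaign, cut at about 16% in these data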;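 also: IDE supplied by intact live HEK cells; FP after avidin binding of uncleaved biotin substrate so inhibition keeps polarization high; 0% = DMSO wells and 100% = 60 µM reference IDE inhibitor Ii1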
# Target sequence (P14735 whole entry, looked up): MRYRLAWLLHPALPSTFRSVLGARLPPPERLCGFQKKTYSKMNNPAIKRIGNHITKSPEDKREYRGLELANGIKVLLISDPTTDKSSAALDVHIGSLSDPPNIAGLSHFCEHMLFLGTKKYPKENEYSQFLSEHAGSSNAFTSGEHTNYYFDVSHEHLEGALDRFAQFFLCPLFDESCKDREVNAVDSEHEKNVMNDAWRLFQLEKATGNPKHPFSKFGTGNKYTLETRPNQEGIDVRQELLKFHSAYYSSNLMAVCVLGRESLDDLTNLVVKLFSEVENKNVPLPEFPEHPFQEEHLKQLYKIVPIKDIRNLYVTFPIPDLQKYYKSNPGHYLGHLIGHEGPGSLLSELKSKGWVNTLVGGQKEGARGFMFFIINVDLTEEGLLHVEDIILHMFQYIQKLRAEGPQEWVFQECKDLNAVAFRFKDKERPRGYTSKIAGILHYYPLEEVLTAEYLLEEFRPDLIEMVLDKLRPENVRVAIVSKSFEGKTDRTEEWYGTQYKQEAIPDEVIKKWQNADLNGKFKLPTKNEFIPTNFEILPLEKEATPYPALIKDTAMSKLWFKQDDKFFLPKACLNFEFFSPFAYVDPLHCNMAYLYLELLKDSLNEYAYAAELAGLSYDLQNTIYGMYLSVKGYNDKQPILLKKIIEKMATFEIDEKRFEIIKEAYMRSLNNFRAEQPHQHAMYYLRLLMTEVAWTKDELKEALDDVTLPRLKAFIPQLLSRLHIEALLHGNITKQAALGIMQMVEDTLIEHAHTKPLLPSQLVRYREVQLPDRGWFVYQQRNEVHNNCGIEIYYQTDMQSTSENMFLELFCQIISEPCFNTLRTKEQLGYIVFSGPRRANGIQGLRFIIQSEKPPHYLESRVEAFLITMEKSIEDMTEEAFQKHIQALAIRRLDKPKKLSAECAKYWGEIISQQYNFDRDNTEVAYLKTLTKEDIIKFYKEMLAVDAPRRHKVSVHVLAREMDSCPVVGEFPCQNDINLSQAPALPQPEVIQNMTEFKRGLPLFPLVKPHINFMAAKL
# TPT1 inh: inhibitors of Candida albicans tRNA 2'-phosphotransferase TPT1; recombinant caTPT1, FP RNA substrate dephosphorylation; inhibition, % at 5 µM; actives 0.81% (n = 300,000);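 active = inhibition above the mean of all tested compounds plus 3 SD, set per screening campaign, cut at about 24% in these data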;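 also: plate controls were DMSO alone for no effect and ferristatin control at 100 nM for full effect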
# IDE cell activ: activators of human insulin-degrading enzyme in cells; HEK cells, FAbeta-B cleavage, fluorescence polarization; 0% vehicle, 100% cell-free pure enzyme wells; P14735; actives 0.073% (n = 340,000); activation, % at 5.96 µM;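 active = activation above the mean of all tested compounds plus 3 SD, set per screening campaign, cut at about 17% in these data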
# CRFBP-R2 agonist: CRF-BP/CRF-R2 complex agonism; HEK293 CRF-R2/CRF-BP, calcium dye fluorescence (FLIPR); percent of saturating CRF peptide response; activation, % at 13.2 µM; actives 0.46% (n = 350,000); AID 588473;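 active = activation of at least 50%, plus an integration ratio under a set limit after plate pattern correction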;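 also: plate controls were neutral control wells without compound for no effect and CRF at EC100 for full effect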
# Numbers without * were called inactive; . = no result shown.
SMILES,RTF Ca sens inh,cardiac RTF act,IDE inh,TPT1 inh,IDE cell activ,CRFBP-R2 agonist
O=[N+]([O-])c1cc(/C=N/N/C(=N/c2ccccn2)c2ccccn2)ccc1O,-2,4,2,-2,4,66*
O=C(NCC(c1ccco1)N1CCCC1)c1cc2cc(Cl)ccc2o1 (stereo not given),-5,-4,4,.,1,57*
COc1ccc(N2CCN(C(=O)c3ccc(N(C)S(=O)(=O)c4ccc(C)cc4)cc3)CC2)cc1,-4,-3,11,-3,-1,-1
COc1ccc2[nH]c(=O)c(CN(C3CCCCC3)C(c3nnnn3Cc3ccco3)C(C)C)cc2c1 (stereo not given),-9,-1,1,57*,1,26
COC(=O)[C@H](C)NC(=O)c1cc2c(cn1)[nH]c1ccccc12,-1,32*,3,-3,-5,-2
Cc1ccc(S(=O)(=O)N2CCC(=O)N(C(COCc3ccc(C(F)(F)F)cc3)Cc3ccccc3)CC2)cc1 (stereo not given),0,-7,1,-8,3,62*
N#CC12C(N)=NC3(OCCO3)C1(C#N)C1=C(CCC1)NC2c1ccccc1 (stereo not given),-4,2,3,-22,6,-2
O=C(Cn1cncn1)c1ccccc1Br,0,0,-1,3,5,4
Cc1ccc(-c2nn(-c3ccccc3)cc2C(=O)N2CCN(C3CCS(=O)(=O)C3)CC2)cc1 (stereo not given),-2,2,3,.,-2,1
COc1cc(/C=C2\CCC(C3CCCC3)C2=O)cc(OC)c1OC (stereo not given),-2,-3,-1,0,4,3
COc1ccc(/C=N/n2c(C)nc3c([nH]c4ccccc43)c2=O)cc1CN1CCCC(C)(C)C1,-1,6,0,-1,-6,4
O=C(CN1CCN(CC(=O)Nc2ccccc2Cl)CC1)NCC1(N2CCOCC2)CCCCC1,-20,6,.,.,-2,4
O=C(O)C1Nc2c(O)cccc2C2C=CCC12 (stereo not given),34*,-31,5,15,3,0
COc1cc(OC)cc(C(=O)NC(=S)NNC(=O)[C@H]2C[C@@H]2c2ccccc2)c1,-3,4,8,-4,-5,163*
COc1ccc(C2C(C(=O)c3cccs3)=C(O)C(=O)N2c2nncs2)cc1 (stereo not given),-56,32*,2,-36,6,265*
COc1ccc(OCc2cc(C(=O)NC(C)Cc3cnccn3)no2)c(Cl)c1 (stereo not given),0,-2,6,-5,-2,-2
C=CCn1c(SCC#N)nnc1-c1ccc2ncccc2c1,4,7,7,-2,-5,1
COc1cc(S(=O)(=O)Nc2ccc(C)cc2)ccc1N=Cc1c(C)c(C#N)c(=O)n(C)c1O,.,.,0,-1,.,80*
O=[N+]([O-])c1cccc(-c2ccc(/C=N/Nc3nc(N4CCCCC4)nc(N4CCCCC4)n3)o2)c1,-12,7,3,-1,-1,-1
CC(=O)N1CCN(S(=O)(=O)c2cccc(C(=O)NCCc3ccc(Cl)cc3)c2)CC1,-15,0,2,1,5,0
COc1ccc([C@H]2CC(=O)C=C(c3cc(Br)ccc3OC)C2)cc1,-10,-4,1,.,1,2
Cc1ccsc1/C=C1\Oc2cc(O)ccc2C1=O,.,.,.,.,.,72*
Cc1ccc(C(=O)NCCCNC(=O)Cc2ccc(Cl)cc2)cn1,-1,-3,1,-1,3,-1
Cc1c(-n2cc(C(=O)c3cc(F)ccc3O)cc(C#N)c2=O)c(=O)n(-c2ccccc2)n1C,-8,1,11,4,-10,51*
COc1ccc2[nH]c3c(NCCN4CCCCC4)ncnc3c2c1,-1,1,7,2,1,.
SMILES,RTF Ca sens inh,cardiac RTF act,IDE inh,TPT1 inh,IDE cell activ,CRFBP-R2 agonist
Cc1ccc(OCC(=O)NNC(=O)CCc2ccccc2)cc1,-1,-6,0,3,7,0
CCOC(=O)c1c(-c2cc(OC)c(OC)c(OC)c2)csc1NC(=O)c1ccccc1,.,.,.,.,.,0
CC(NC(=O)c1cccc(S(=O)(=O)N2CCN(Cc3ccccc3)CC2)c1)c1ccc(Cl)cc1 (stereo not given),-3,-6,.,.,3,4
O=C(Nc1cccc(F)c1)c1cc(S(=O)(=O)N2CCOCC2)ccc1N1CCCC1,0,-4,4,.,3,66*
CCOC(=O)N1CCN(CC(O)c2ccc3c(c2)CCN3)CC1 (stereo not given),-1,2,-1,-3,8,0
CCCCN1C(=O)/C(=C/C=C2\SCCN2C)SC1=S,-205,115*,.,.,-88,81*
COC(=O)c1c(C)oc(C)c1S(=O)(=O)N1CCOCC1,-2,1,0,1,6,0
Cc1csc(NC(=O)c2cc3c(s2)-c2ccccc2OC3)n1,-5,1,0,-2,0,-1
O=C1C2=C(SCCS2)C(=O)N1CCCO,-13,6,-4,-25,7,59*
CCN(CC)c1ccc(/C=C2/SC(=O)N(C(C)C)C2=O)o1,-114,155*,.,.,-77,8
O=C(Nc1cccc(S(=O)(=O)N2CCCCC2)c1)c1ccccc1NS(=O)(=O)c1ccc(F)cc1,-4,7,3,2,7,64*
Cc1cccc(NC(=O)COc2coc(CN3CCN(c4ccccc4)CC3)cc2=O)c1,-2,2,-2,5,2,1
COc1ccccc1C(=O)NCC(=O)OCC(=O)c1cccc2ccccc12,-10,-8,0,1,5,0
CNC[C@H](Cc1ccccc1)NC[C@@H](Cc1cccc2ccccc12)NCCc1ccc(C)cc1,-9,-4,-3,0,18*,13
Cc1ccc(N/N=C(\C#N)C(N)=S)c(C)c1,6,-2,1,-4,-3,60*
CCOC(=O)N1CCN(C(=O)c2c[nH]c3ccc(S(=O)(=O)N(C)c4cccc(C)c4)cc3c2=O)CC1,-8,6,-1,-4,-1,82*
COc1ccc(NS(=O)(=O)c2ccc(C(=O)N3CCC(C)CC3)cc2)cc1,-4,0,0,.,0,65*
Cc1ccc(NC(=O)Cn2cc(C(F)(F)F)cc(Cl)c2=O)cc1S(=O)(=O)N1CCCCC1,-2,-7,2,-3,-2,0
CNc1ncnc2c1ncn2[C@@H]1O[C@H](CO)[C@@H](O)[C@H]1O,-8,8,-5,2,1,-1
Cc1nc2ccccc2c(=O)n1/N=C/c1ccc(O)c(O)c1O,-6,-1,-7,-5,-8,1
O=C1C=CC(=O)N1CCNc1ncc(C(F)(F)F)cc1Cl,0,3,.,.,-46,2
CC(=O)c1ccc(NC(=O)Nc2cccc(Cl)c2)cc1,1,1,8,0,0,53*
CN(C(=O)c1cccc(NC(=O)Cc2cccc(NC(=O)C3CCN(C(=O)C4CCCCC4)CC3)c2)c1)C1CC1,-9,-6,.,.,4,0
FC(F)(F)c1cnc(NNC(=S)Nc2ccccc2Cl)c(Cl)c1,5,-5,3,2,-4,89*
O=C(OC(c1ccccc1)c1nccc2ccccc12)c1cc([N+](=O)[O-])cc([N+](=O)[O-])c1 (stereo not given),4,5,3,-2,5,-2

# Bioassay records as filed in PubChem BioAssay.
